What was measured:
Assay in all cases: DAPPL (digital affinity profiling via proximity ligation, sequencing); 10 mM Tris-HCl pH 7.5, 50 mM NaCl, 1 mM DTT, 4% glycerol, room temperature, 30 min; GST-TFs on glutathione beads, 16-mer random dsDNA library, 0.1% formaldehyde crosslink after washing; high values mean tight binding
Details in all cases: protein: recombinant; tags: N-terminal GST; dsDNA, one strand shown
FLI1 = target: T1, FLI1 (Homo sapiens, UniProt Q01543 1-452)
T1 sequence: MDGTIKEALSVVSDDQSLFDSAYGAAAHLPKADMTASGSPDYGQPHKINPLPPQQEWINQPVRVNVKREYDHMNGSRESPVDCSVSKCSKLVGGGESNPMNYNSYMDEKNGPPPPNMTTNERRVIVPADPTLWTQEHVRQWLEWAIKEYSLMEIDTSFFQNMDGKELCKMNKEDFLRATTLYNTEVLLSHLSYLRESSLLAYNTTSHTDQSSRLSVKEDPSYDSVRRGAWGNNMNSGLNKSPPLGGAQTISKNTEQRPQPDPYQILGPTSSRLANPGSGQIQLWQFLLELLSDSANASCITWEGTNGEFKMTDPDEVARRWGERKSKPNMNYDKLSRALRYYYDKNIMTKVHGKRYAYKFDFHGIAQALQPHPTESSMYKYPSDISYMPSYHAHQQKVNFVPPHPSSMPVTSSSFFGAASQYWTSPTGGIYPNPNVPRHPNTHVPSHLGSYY
Method in brief: (§1)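 Human transcription factors fused to GST were expressed in yeast, captured on glutathione beads, given DNA barcodes and pooled with a GST-only negative control. Pools were incubated with 200 nmole of a 16-mer random double-stranded DNA library in Tris/NaCl/DTT/glycerol buffer at room temperature for 30 min. They were then washed, crosslinked with 0.1% formaldehyde, proximity-ligated (BsaI/T4 ligase, 1 h, 37 °C), PCR-amplified and sequenced on an Illumina NextSeq500. Binding signal is each 6-mer's read frequency for a factor divided by its frequency for the GST control.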

ELK1 = target: T2, ELK1 (Homo sapiens, UniProt P19419 1-428)
T2 sequence: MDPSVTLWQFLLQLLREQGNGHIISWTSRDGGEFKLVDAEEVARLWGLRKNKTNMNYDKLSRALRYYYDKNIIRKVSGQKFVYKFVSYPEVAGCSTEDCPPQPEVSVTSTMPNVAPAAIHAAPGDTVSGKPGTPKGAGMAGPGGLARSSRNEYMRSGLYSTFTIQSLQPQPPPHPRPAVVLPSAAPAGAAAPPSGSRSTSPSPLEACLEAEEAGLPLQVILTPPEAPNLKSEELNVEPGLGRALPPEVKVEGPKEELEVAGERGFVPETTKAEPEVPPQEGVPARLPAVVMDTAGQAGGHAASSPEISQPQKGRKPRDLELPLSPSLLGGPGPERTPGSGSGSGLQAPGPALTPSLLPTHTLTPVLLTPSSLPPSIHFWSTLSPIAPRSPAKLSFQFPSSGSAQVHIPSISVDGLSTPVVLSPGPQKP
Method in brief: as §1

GABPA = target: T3, GABPA (Homo sapiens, UniProt Q06546 1-454)
T3 sequence: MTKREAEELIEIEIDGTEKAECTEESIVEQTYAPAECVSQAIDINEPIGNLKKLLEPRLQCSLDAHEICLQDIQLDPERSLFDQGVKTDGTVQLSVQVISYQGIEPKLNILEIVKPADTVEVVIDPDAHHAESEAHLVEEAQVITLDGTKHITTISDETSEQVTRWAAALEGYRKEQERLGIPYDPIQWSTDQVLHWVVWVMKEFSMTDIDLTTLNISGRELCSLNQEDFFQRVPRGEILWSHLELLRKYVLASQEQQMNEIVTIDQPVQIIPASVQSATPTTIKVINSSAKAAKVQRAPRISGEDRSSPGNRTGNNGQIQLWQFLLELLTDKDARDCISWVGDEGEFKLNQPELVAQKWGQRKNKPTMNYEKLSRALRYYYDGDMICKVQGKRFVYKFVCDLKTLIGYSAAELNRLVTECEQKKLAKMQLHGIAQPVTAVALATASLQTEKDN
Method in brief: as §1

ELF1 = ELF1 (Homo sapiens, UniProt P32519 1-619)
Method in brief: as §1

EHF = target: T4, EHF (Homo sapiens, UniProt Q9NZC4 1-300)
T4 sequence: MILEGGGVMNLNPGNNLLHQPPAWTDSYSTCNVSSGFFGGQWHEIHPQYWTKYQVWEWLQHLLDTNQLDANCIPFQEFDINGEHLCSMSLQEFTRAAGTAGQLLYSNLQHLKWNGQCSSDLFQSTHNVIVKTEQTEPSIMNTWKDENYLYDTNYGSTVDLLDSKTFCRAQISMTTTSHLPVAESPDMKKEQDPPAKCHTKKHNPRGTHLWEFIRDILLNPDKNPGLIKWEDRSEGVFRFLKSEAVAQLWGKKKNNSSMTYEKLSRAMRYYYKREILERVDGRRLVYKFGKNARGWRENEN
Method in brief: as §1

SPIC = target: T5, SPIC (Homo sapiens, UniProt Q8N5J4 1-248)
T5 sequence: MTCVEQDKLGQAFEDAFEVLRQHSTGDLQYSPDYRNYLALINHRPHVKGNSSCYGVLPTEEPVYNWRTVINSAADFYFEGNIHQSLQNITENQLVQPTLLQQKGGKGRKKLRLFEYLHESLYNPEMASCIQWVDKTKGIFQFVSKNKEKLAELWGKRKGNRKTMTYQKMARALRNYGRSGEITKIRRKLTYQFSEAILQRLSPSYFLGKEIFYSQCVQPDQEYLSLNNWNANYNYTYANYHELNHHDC
Method in brief: as §1

ELF4 = ELF4 (Homo sapiens, UniProt Q99607 1-663)
Method in brief: as §1

ELK4 = target: T6, ELK4 (Homo sapiens, UniProt P28324-2 1-405)
T6 sequence: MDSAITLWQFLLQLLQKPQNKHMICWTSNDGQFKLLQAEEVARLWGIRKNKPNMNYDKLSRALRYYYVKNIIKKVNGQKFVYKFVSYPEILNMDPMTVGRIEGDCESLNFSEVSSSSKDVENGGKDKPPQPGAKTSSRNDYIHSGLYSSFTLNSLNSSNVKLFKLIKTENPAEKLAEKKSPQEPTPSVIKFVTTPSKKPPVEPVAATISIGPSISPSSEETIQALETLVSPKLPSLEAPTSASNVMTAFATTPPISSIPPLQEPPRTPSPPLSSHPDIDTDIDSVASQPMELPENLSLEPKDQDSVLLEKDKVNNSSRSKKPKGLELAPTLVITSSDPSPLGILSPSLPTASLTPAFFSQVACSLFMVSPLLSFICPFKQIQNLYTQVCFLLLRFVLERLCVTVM
Method in brief: as §1

ETV2 = target: T7, ETV2 (Homo sapiens, UniProt O00321 1-342)
T7 sequence: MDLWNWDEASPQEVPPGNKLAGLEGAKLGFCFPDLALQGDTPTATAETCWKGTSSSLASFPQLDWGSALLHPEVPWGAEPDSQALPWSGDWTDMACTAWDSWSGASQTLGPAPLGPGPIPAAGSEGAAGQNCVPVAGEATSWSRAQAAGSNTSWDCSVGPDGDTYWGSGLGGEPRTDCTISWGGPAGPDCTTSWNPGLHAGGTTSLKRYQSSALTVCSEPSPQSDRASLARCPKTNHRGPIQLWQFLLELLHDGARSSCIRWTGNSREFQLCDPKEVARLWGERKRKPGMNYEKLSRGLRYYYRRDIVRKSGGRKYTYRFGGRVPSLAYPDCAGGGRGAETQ
Method in brief: as §1

ELF3 = target: T8, ELF3 (Homo sapiens, UniProt P78545 1-371)
T8 sequence: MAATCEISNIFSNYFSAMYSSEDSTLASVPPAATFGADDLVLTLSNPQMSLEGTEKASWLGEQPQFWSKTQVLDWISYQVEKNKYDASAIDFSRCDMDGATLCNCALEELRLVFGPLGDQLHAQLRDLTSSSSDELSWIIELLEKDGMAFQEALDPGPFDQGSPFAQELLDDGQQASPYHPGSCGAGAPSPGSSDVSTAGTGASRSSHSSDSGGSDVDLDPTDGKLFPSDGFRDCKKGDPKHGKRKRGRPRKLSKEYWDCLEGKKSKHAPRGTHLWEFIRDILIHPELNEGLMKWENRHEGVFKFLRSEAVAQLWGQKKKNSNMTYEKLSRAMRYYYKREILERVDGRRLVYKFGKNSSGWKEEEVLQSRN
Method in brief: as §1

ETV1 = ETV1 (Homo sapiens, UniProt P50549 1-477)
Method in brief: as §1

ETS2 = target: T9, ETS2 (Homo sapiens, UniProt P15036 1-469)
T9 sequence: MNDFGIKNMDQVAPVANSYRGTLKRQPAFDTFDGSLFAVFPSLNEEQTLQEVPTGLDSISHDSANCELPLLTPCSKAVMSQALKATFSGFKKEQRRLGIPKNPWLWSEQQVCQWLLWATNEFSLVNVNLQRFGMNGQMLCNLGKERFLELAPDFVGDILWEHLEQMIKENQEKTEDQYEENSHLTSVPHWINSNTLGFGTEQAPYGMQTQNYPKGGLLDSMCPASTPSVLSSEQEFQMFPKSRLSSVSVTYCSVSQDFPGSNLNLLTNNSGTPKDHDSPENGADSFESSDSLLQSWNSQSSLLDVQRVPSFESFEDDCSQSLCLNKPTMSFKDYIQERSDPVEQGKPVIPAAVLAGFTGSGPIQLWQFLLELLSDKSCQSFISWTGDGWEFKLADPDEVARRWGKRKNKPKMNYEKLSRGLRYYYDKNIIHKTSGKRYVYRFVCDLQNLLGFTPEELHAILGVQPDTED
Method in brief: as §1

ETV7 = target: T10, ETV7 (Homo sapiens, UniProt Q9Y603 1-341)
T10 sequence: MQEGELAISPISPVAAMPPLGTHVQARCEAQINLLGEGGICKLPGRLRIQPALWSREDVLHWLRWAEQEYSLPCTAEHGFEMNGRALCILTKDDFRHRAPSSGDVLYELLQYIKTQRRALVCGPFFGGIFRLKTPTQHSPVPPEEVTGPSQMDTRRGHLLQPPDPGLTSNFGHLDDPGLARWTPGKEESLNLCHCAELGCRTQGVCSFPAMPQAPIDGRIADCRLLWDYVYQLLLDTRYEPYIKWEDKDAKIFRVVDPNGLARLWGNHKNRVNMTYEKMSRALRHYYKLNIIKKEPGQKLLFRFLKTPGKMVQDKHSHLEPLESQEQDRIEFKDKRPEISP
Method in brief: as §1

ETV3 = target: T11, ETV3 (Homo sapiens, UniProt P41162-2 1-143)
T11 sequence: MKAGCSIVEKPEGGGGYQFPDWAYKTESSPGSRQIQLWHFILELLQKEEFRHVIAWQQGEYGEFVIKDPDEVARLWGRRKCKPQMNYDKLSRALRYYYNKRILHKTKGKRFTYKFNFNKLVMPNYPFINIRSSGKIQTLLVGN
Method in brief: as §1

ELF1, sequence (P32519 whole entry): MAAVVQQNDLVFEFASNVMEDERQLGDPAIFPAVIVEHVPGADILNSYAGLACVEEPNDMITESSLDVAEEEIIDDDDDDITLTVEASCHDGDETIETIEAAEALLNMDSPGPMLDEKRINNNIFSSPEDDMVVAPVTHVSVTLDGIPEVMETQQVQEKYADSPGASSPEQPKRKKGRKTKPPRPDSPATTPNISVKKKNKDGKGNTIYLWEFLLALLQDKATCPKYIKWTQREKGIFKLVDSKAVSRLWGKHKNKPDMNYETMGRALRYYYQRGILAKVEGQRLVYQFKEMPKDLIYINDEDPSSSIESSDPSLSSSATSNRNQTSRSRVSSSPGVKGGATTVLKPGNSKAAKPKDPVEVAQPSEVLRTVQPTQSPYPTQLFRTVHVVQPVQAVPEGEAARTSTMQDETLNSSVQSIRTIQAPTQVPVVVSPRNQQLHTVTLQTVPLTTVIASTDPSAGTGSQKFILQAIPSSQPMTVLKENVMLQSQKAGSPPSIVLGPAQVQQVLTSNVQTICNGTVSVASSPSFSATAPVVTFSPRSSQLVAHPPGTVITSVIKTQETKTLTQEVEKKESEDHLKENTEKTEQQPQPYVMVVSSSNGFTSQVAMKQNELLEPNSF
ELF4, sequence (Q99607 whole entry): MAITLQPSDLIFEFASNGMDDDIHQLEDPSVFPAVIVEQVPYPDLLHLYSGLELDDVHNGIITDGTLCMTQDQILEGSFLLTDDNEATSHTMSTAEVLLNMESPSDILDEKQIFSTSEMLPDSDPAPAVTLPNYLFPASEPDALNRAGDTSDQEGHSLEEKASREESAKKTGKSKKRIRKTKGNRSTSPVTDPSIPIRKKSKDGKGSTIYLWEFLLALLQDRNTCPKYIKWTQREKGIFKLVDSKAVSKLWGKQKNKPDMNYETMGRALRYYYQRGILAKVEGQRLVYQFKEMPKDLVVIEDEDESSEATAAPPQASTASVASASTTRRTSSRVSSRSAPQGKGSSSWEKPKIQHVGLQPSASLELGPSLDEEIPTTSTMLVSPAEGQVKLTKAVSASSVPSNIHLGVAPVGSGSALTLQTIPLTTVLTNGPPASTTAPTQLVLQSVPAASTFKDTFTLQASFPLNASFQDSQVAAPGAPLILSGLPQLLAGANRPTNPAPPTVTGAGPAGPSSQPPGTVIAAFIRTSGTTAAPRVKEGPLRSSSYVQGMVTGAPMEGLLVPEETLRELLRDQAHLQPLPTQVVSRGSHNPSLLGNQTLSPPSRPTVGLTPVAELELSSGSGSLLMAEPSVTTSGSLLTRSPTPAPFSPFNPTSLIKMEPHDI
ETV1, sequence (P50549 whole entry): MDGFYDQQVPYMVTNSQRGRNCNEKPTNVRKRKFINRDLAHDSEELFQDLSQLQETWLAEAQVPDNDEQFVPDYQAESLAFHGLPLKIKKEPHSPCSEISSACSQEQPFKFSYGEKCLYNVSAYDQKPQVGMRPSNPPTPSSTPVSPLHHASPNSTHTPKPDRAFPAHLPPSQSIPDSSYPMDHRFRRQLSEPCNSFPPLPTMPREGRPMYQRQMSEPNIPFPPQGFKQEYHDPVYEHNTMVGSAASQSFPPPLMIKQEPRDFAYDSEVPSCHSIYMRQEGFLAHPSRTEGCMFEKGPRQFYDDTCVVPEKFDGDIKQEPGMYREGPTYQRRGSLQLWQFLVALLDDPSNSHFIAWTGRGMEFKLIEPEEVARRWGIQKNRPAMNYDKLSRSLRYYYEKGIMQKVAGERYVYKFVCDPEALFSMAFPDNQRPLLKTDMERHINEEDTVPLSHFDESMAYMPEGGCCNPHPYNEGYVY

Sequence: AGCTGA
- binding signal (FLI1): 1.02 fold enrichment (6-mer frequency, TF over GST control)
- binding signal (ELK1): 1.07 fold enrichment (6-mer frequency, TF over GST control)
- binding signal (GABPA): 1.01 fold enrichment (6-mer frequency, TF over GST control)
- binding signal (ELF1): 1.1 fold enrichment (6-mer frequency, TF over GST control)
- binding signal (EHF): 1.11 fold enrichment (6-mer frequency, TF over GST control)
- binding signal (SPIC): 1.14 fold enrichment (6-mer frequency, TF over GST control)
- binding signal (ELF4): 1.01 fold enrichment (6-mer frequency, TF over GST control)
- binding signal (ELK4): 1.02 fold enrichment (6-mer frequency, TF over GST control)
- binding signal (ETV2): 1.08 fold enrichment (6-mer frequency, TF over GST control)
- binding signal (ELF3): 1.14 fold enrichment (6-mer frequency, TF over GST control)
- binding signal (ETV1): 1.08 fold enrichment (6-mer frequency, TF over GST control)
- binding signal (ETS2): 1.04 fold enrichment (6-mer frequency, TF over GST control)
- binding signal (ETV7): 1.09 fold enrichment (6-mer frequency, TF over GST control)
- binding signal (ETV3): 1.05 fold enrichment (6-mer frequency, TF over GST control)
